High-throughput results as filed in PubChem BioAssay.
Sampled rows, rich in hits. Any-hit rate of the full collection: about 7.8%.
HCV inhibitor – HCV inhibition. Huh7.5.1 HCVcc-Cre infection, luciferase reporter, 44 h. AID 651820. Potency, µM (highest dose often 41.8 µM), inactives show top-dose activity change, negative = inhibition, usual class: inhibitors. 340,000 tested, 3.4% active; active means well fitted inhibition curve with a large enough effect; inconclusive means small, poorly fitted or top-dose-only effect, or another doubt; inactive means no such curve, though single readings can be large or run the other way; further: potency means the concentration at half of the fitted maximal effect
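Infectious HCVcc-Cre (~0.5 moi) was added to cells just after compound, with cells seeded 4 h earlier at 1,000 per well. Luciferase activity after 44 h culture reported infection; substrate was incubated 15 min at room temperature before reading.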
Vaccinia Venus – vaccinia inhibition (Venus reporter). 330,000 tested, 0.46% active. Potency, µM (series often up to 36.5 µM), inactives show at the top dose activity change, negative = inhibition, most hits filed as inhibitors. Vaccinia virus Venus reporter expression, fluorescence; calls by dose curve; tested in A549 cells; further: potency means the concentration at half of the fitted maximal effect; nearly all actives have a fitted effect of over 30% in size
HCMV inh – human cytomegalovirus inhibition. HFF cells, HCMV-luciferase reporter, 72 h; hits give low values. activity change, negative = inhibition, % at 57.5 µM. 410,000 tested, 4.5% active; in the data active means activity change below about -60%; inconclusive means no clear call, values can overlap the other calls; inactive means above about -39%
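Two-dose cell screen: HFF monolayers treated with compounds and infected with luciferase-expressing HCMV at 1 PFU/cell, 72 h at 37C, then lysed for luciferase measurement.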
Marburg entry inh – inhibitors of Marburg virus binding or cell entry; Marburg virus pseudotyped entry inhibition, cell reporter; 300,000 tested, 1.8% active; AID 540276; Potency, µM (doses to about 37.8 µM), inactives show top-dose activity change, negative = inhibition, actives largely listed as inhibitors; calls by dose curve; tested in HEK293 cells; further: potency means the concentration at half of the fitted maximal effect
Vaccinia mCherry – inhibitors of vaccinia virus infection (mCherry reporter signal) | Vaccinia virus mCherry reporter infection, fluorescence | Potency, µM (series often up to 36.5 µM), inactives show at the top dose activity change, negative = inhibition, usual class: inhibitors | 310,000 tested, 0.63% active | AID 720579; calls by dose curve; tested in A549 cells; further: potency means the concentration at half of the fitted maximal effect; nearly all actives have a fitted effect of over 35% in size
Lassa entry inh – inhibitors of Lassa virus binding or cell entry | Lassa virus pseudotype entry inhibition, cell reporter | Potency, µM (top dose mostly 37.9 µM), for inactives: at the highest dose activity change, negative = inhibition, most hits filed as inhibitors | 300,000 tested, 1.2% active | AID 540256; calls by dose curve; tested in HEK293 cells; further: potency means the concentration at half of the fitted maximal effect; nearly all actives have a fitted effect of over 50% in size
An asterisk follows results filed as active; i = inactive; u = inconclusive; x = not tested or not shown; [ ] = another dose, or the depositor's remark. On the % scale 0 is the no-effect control and ±100 the full control effect.

SMILES | HCV inhibitor | Vaccinia Venus | HCMV inh | Marburg entry inh | Vaccinia mCherry | Lassa entry inh
CCc1ccc(NC(=O)C2CCN(c3nn4c(=O)cc(C)nc4s3)CC2)cc1 | x | -16% | -21 | 11%[46.1 µM] | -1% | u
O=C(Nc1cccc(S(=O)(=O)N2CCOCC2)c1)c1cn(-c2ccccc2)nc1-c1ccccc1 | 15% | -14% | -64* | u | i | u
Cc1cc(N2CCN(C(=O)c3ccoc3)CC2)n2nc(-c3ccccc3)cc2n1 | x | -13% | -8 | x | u | x
COc1cccc(/C=N/NC(=O)COc2cccc3cccnc23)c1O | u | -25% | -6 | u | 13µM* | u
Cc1c(C(=O)NCc2ccccn2)oc2ccc(Br)cc12 | -18% | -11% | 31 | 21% | 97% | 20%
CCN(CC)S(=O)(=O)c1cccc(NC(=O)C(=O)c2c(-c3ccccc3)cc3ccccn23)c1 | u | -21% | -75* | u | u | -20%
Clc1ccc(-n2nnnc2-c2cnc3ccccc3c2-c2ccccc2)cc1 | u | -18% | -72* | -34% | -26% | -5%
Cc1cccc(N2CCN(S(=O)(=O)c3cc(C(=O)Nc4ccc(Oc5ccccc5)cc4)ccc3F)CC2C)c1 (stereo not drawn) | x | -29% | -64* | x | -20% | u
COc1cc2c(cc1OC)C(C)N(C(=O)c1cc(C)on1)CC2 (stereo not drawn) | 2% | u | -66* | -25% | u | u
CCN(CC)S(=O)(=O)c1ccc(-c2nnc(SCC(=O)N3CCOCC3)o2)cc1 | 13% | 3.5µM* | 12 | 3% | 2.5µM* | 23%
O=C(COc1ccccc1)c1cn(Cc2ccccc2)c2ccccc12 | -11% | -16% | -63* | u | i | 4%
CC(C)(C)c1ccc(CSc2nc3c(c(=O)[nH]2)CCCC3)cc1 | x | -12% | -19 | -6%[46.1 µM] | -7% | 10%[46.1 µM]
Cc1nn(-c2ccccc2)c(C)c1/C=N/n1c(-c2ccc(Cl)cc2)n[nH]c1=S | -22% | 3% | u | -21% | -13% | u
COc1ccc(N2CCN(S(=O)(=O)c3ccc4c(c3)CC(C)N4C(C)=O)CC2)cc1 (stereo not drawn) | x | -15%[7.34 µM] | -72* | x | -7%[7.34 µM] | -21%[46.1 µM]
O=C(Nc1nc(COc2ccccc2)cs1)C1CCC1 | u | x | 9 | -29% | x | u
CCCCCc1c(CC)ncn1CCc1ccccc1OC | x | -20% | -110* | x | -17% | x
COc1ccc(C(=O)Nc2ccccc2N2CCCCC2)cc1[N+](=O)[O-] | u | x | -63* | x | x | x
COC(=O)C1=C(c2ccc(Cl)c(C(F)(F)F)c2)C[C@@H]2CC[C@H]1N2C(=O)N1CCCC1 | 32µM* | -27% | -28 | x | -5% | x
O=C1S/C(=C\c2ccc(N3CCOCC3)o2)C(=O)N1Cc1c(F)cccc1Cl | u | 20% | 9 | -15% | -7% | -14%
Cc1ccc(/C=C2/SC(=S)N(CCC(=O)N3CCN(C)CC3)C2=O)cc1 | u | -6% | -74* | u | -9% | 3%
CC(C)(C)C1CCC(OCC(O)CN2CCN(c3ccccn3)CC2)CC1 (stereo not drawn) | -22% | -23% | -69* | u | -20% | u
CC(=O)N1c2c(cc(Br)cc2S(=O)(=O)N2CCN(c3cc(C)ccc3C)CC2)CC1C (stereo not drawn) | x | 0% | -33 | -14%[46.1 µM] | -3% | u
CCn1c2ccccc2c2cc(/C(C)=N/O)ccc21 | 10µM* | -10% | 13 | u | -25% | 5%
CN=c1sc(C(=O)Nc2ccccc2)c(C)n1C | -21% | -4% | -7 | u | -1% | u
COc1ccc(CNC(=O)CN(c2ccc(OC)cc2)S(=O)(=O)c2c(C)[nH]c(=O)[nH]c2=O)cc1 | 20% | -1% | -19 | 7%[46.1 µM] | -19% | 29%[46.1 µM]
SMILES | HCV inhibitor | Vaccinia Venus | HCMV inh | Marburg entry inh | Vaccinia mCherry | Lassa entry inh
CN(C)CCNc1oc(-c2ccc(COc3ccc(Cl)cc3)o2)nc1C#N | x | -14% | -32 | u | -13% | 11%[46.1 µM]
O=C(CSc1nc(-c2ccco2)cc(C(F)(F)F)n1)Nc1ccc(C(=O)N2CCOCC2)cc1 | 10µM* | -23% | -8 | u | x | -11%
CCOC(=O)c1ccc(-n2c(N)c(C(=O)OC)c3nc4ccccc4nc32)cc1 | x | -7% | u | x | -16% | -27%[46.1 µM]
COc1cccc(N2CCN(C3=NS(=O)(=O)C(c4ccc(C)cc4)=C3C)CC2)c1 | x | -16% | 0 | u | -7% | 29%[46.1 µM]
Cc1cc(=O)[nH]c2nnc(SCC(=O)Nc3ccc(OC(F)(F)F)cc3)n12 | x | 1% | 12 | x | i | 23%[46.1 µM]
COc1ccc(C(=O)N2CCN(c3ccc([N+](=O)[O-])c(NCCc4ccc(OC)c(OC)c4)c3)CC2)cc1 | 1µM* | -21% | -99* | u | u | 4.5µM*
COc1ccc(CCNC(=O)Cn2nc(-c3ccc(Cl)cc3)ccc2=O)cc1OC | x | -7% | u | x | -18% | 15%[46.1 µM]
COc1cc2c(NC3CCN(C)CC3)nc(N3CCCN(C)CC3)nc2cc1OCCCCCCN(C)C | x | 7.1µM* | x | x | 5µM* | x
